Results published in publication PMC5540273 (PLoS ONE, 2017).

Experiments:
Details in all cases: concentration: 1 μM, replicates: in singlicate; n = 1
PRKX = system: PRKX
PRP4 = system: PRP4
PYK2 = system: T1, PYK2
T1 construct: gene PTK2B

QSK = system: QSK
RAF1 = system: RAF1
RET = system: RET
RIOK1 = system: RIOK1
RIOK2 = system: RIOK2
RIOK3 = system: RIOK3
RIPK1 = system: RIPK1
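Note: KINOMEscan kinase panel screen.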

CCn1c(-c2nonc2N)nc2ccccc21 [SB-693162/GW549034]
%Inh (PRKX): 24% | %Inh (PRP4): 0% | %Inh (PYK2): 0% | %Inh (QSK): 0% | %Inh (RAF1): 0% | %Inh (RET): 22% | %Inh (RIOK1): 0% | %Inh (RIOK2): 14% | %Inh (RIOK3): 0% | %Inh (RIPK1): 0%

CCc1ccc(-c2ccc3c(c2)-c2nn(C)cc2S(=O)(=O)N3C)cc1
%Inh (PRKX): 0% | %Inh (PRP4): 27% | %Inh (PYK2): 0% | %Inh (QSK): 0% | %Inh (RAF1): 19% | %Inh (RET): 16% | %Inh (RIOK1): 15% | %Inh (RIOK2): 0% | %Inh (RIOK3): 0% | %Inh (RIPK1): 12%

Fc1cccc(CSc2nnc(-c3ccc4c(c3)CCO4)o2)c1
%Inh (PRKX): 7% | %Inh (PRP4): 0% | %Inh (PYK2): 8% | %Inh (QSK): 0% | %Inh (RAF1): 2% | %Inh (RET): 0% | %Inh (RIOK1): 0% | %Inh (RIOK2): 5% | %Inh (RIOK3): 8% | %Inh (RIPK1): 3%

C[C@@H]1CC[C@H](C(=O)NC2CCCCC2)CN1c1cc(-c2ccc3c(N)n[nH]c3c2)nc(N)n1 [GSK2291363]
%Inh (PRKX): 84% | %Inh (PRP4): 26% | %Inh (PYK2): 24% | %Inh (QSK): 7% | %Inh (RAF1): 16% | %Inh (RET): 53% | %Inh (RIOK1): 96.1% | %Inh (RIOK2): 22% | %Inh (RIOK3): 93.7% | %Inh (RIPK1): 22%

Nc1n[nH]c2ncc(-c3ccccc3)cc12 [SB-517081]
%Inh (PRKX): 0% | %Inh (PRP4): 24% | %Inh (PYK2): 0% | %Inh (QSK): 1% | %Inh (RAF1): 0% | %Inh (RET): 12% | %Inh (RIOK1): 6% | %Inh (RIOK2): 0% | %Inh (RIOK3): 4% | %Inh (RIPK1): 0%

COC(=O)c1c(-c2ccccc2)c2cc(Br)ccc2c(=O)n1Cc1ccc(S(C)(=O)=O)cc1
%Inh (PRKX): 28% | %Inh (PRP4): 0% | %Inh (PYK2): 6% | %Inh (QSK): 0% | %Inh (RAF1): 27% | %Inh (RET): 16% | %Inh (RIOK1): 0% | %Inh (RIOK2): 19% | %Inh (RIOK3): 0% | %Inh (RIPK1): 0%

CCCNC(=O)Nc1ccc(Oc2ncnc3ccn(C)c23)cc1
%Inh (PRKX): 0% | %Inh (PRP4): 8% | %Inh (PYK2): 3% | %Inh (QSK): 0% | %Inh (RAF1): 2% | %Inh (RET): 8% | %Inh (RIOK1): 9% | %Inh (RIOK2): 10% | %Inh (RIOK3): 14% | %Inh (RIPK1): 0%

COc1cccc(-n2cnc3c(N)ncnc32)c1 [SKF-97416]
%Inh (PRKX): 32% | %Inh (PRP4): 0% | %Inh (PYK2): 0% | %Inh (QSK): 28% | %Inh (RAF1): 0% | %Inh (RET): 0% | %Inh (RIOK1): 0% | %Inh (RIOK2): 22% | %Inh (RIOK3): 0% | %Inh (RIPK1): 0%

CCS(=O)(=O)c1ccc(OC)c(Nc2ncc(-c3ccc(F)cc3)o2)c1.Cl [GW591947]
%Inh (PRKX): 0% | %Inh (PRP4): 16% | %Inh (PYK2): 11% | %Inh (QSK): 0% | %Inh (RAF1): 9% | %Inh (RET): 13% | %Inh (RIOK1): 22% | %Inh (RIOK2): 0% | %Inh (RIOK3): 29% | %Inh (RIPK1): 10%

O=C1NC(=O)C(c2ccccc2)=C1Nc1cccc(O)c1 [SB-390534]
%Inh (PRKX): 0% | %Inh (PRP4): 0% | %Inh (PYK2): 12% | %Inh (QSK): 9% | %Inh (RAF1): 13% | %Inh (RET): 0% | %Inh (RIOK1): 0% | %Inh (RIOK2): 0% | %Inh (RIOK3): 0% | %Inh (RIPK1): 0%

O=C(Nc1n[nH]c2nc(-c3ccccc3)c(Cl)cc12)C1CC1 [SB-734909]
%Inh (PRKX): 0% | %Inh (PRP4): 0% | %Inh (PYK2): 0% | %Inh (QSK): 38% | %Inh (RAF1): 30% | %Inh (RET): 0% | %Inh (RIOK1): 7% | %Inh (RIOK2): 41% | %Inh (RIOK3): 7% | %Inh (RIPK1): 55%

Nc1ncnc2c1ncn2-c1cccc(F)c1 [SKF-97560]
%Inh (PRKX): 0% | %Inh (PRP4): 0% | %Inh (PYK2): 6% | %Inh (QSK): 13% | %Inh (RAF1): 14% | %Inh (RET): 1% | %Inh (RIOK1): 38% | %Inh (RIOK2): 19% | %Inh (RIOK3): 49% | %Inh (RIPK1): 22%

CC(C)(C)c1ccc(C(=O)Nc2cn3cc(-c4ccccc4)ccc3n2)cc1
%Inh (PRKX): 3% | %Inh (PRP4): 19% | %Inh (PYK2): 0% | %Inh (QSK): 0% | %Inh (RAF1): 0% | %Inh (RET): 0% | %Inh (RIOK1): 2% | %Inh (RIOK2): 14% | %Inh (RIOK3): 22% | %Inh (RIPK1): 0%

COc1cccc(C2=C(N(C)c3ccccc3)C(=O)NC2=O)c1 [SB-334865]
%Inh (PRKX): 25% | %Inh (PRP4): 41% | %Inh (PYK2): 8% | %Inh (QSK): 1% | %Inh (RAF1): 12% | %Inh (RET): 17% | %Inh (RIOK1): 39% | %Inh (RIOK2): 0% | %Inh (RIOK3): 0% | %Inh (RIPK1): 0%

CN1C(=O)C(Nc2ccccc2)=C(c2ccccc2)C1=O [SB-300079]
%Inh (PRKX): 0% | %Inh (PRP4): 2% | %Inh (PYK2): 6% | %Inh (QSK): 0% | %Inh (RAF1): 44% | %Inh (RET): 0% | %Inh (RIOK1): 13% | %Inh (RIOK2): 0% | %Inh (RIOK3): 0% | %Inh (RIPK1): 0%

Cc1cc(Nc2nc(-c3cccc(C)n3)nc3ccccc23)ccn1 [GW872411]
%Inh (PRKX): 0% | %Inh (PRP4): 0% | %Inh (PYK2): 14% | %Inh (QSK): 0% | %Inh (RAF1): 0% | %Inh (RET): 0% | %Inh (RIOK1): 0% | %Inh (RIOK2): 0% | %Inh (RIOK3): 0% | %Inh (RIPK1): 0%

COc1cccc(C2=C(Nc3cccc(C(=O)O)c3)C(=O)NC2=O)c1 [SB-390770]
%Inh (PRKX): 7% | %Inh (PRP4): 49% | %Inh (PYK2): 0% | %Inh (QSK): 0% | %Inh (RAF1): 11% | %Inh (RET): 17% | %Inh (RIOK1): 14% | %Inh (RIOK2): 6% | %Inh (RIOK3): 0% | %Inh (RIPK1): 0%
